Experimental data as given in PubChem BioAssay (Tox21).
“And” between values parts separate entries of the source, which are not always exact repeats. Equal values may be shown once. Inconclusive results are not listed. A structure can be active in one record and inactive in another. The source made the active and inactive calls. Unless noted, the call rests on the fitted dose curve; in most records, active means well fitted curve in the direction sought with a large enough effect in the repeat runs; inconclusive means weak or mixed curves; inactive means no such curve, though single readings can be large; an effect the other way counts as inactive or inconclusive.

Columns and labels:
[1] = Caspase-3/7 induction in HepG2 cells by small molecules, qHTS assay (AID 1346978); further: nearly all actives have a fitted effect of over 15% in size; further: potency means the concentration at half of the fitted maximal effect
Summary of the method: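 Wild-type HepG2 cells (2,000/well) were settled 5 h at 37 C, 5% CO2, then exposed to compounds in DMSO for 17 h. Caspase-3/7 activity was read by luminescence 30 min after adding Caspase-Glo 3/7 reagent at room temperature.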

[2] = Caspase-3/7 induction in CHO-K1 cells by small molecules, qHTS cell viability counter screen (AID 1346979); further: nearly all actives have a fitted effect of over 35% in size; further: potency means the concentration at half of the fitted maximal effect
Summary of the method: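 In the same wells as the caspase read, viability of compound-treated wild-type CHO-K1 cells was assessed using CellTiter-Fluor, added after 16hr at 37C and measured by fluorescence following 1hr further incubation.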

[3] = molecular target: Nuclear receptor subfamily 1 group I member 2 (Homo sapiens) (UniProt O75469); assay: Human pregnane X receptor (PXR) small molecule agonists, qHTS assay (AID 1346982); further: nearly all actives have a fitted effect of over 35% in size; further: potency means the concentration at half of the fitted maximal effect
Sequence of Nuclear receptor subfamily 1 group I member 2 (Homo sapiens) (O75469 whole entry, looked up): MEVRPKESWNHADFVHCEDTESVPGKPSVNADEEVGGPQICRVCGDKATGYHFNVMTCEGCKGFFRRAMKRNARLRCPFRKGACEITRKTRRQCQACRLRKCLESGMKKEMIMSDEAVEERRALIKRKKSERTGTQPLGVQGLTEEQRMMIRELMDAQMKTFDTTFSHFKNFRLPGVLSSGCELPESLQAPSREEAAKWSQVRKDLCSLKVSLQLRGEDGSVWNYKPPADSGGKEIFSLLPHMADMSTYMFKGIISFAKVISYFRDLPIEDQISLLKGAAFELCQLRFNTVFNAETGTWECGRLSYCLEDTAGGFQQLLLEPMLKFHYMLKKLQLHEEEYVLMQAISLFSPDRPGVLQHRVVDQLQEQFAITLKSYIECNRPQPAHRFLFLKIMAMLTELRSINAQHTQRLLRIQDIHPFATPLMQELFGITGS
Summary of the method: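 We seeded PXR-Luc HepG2 cells in assay medium containing 5% charcoal-stripped FBS, added compounds 5 hr later, incubated 24 hr, and read luminescence with ONE-Glo reagent.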

[4] = molecular target: Acetylcholinesterase (Homo sapiens) (UniProt P22303); assay: Acetylcholinesterase (AChE) small molecule antagonists: colormetric cell-based qHTS assay (AID 1347395; calls by dose curve; further: nearly all actives have a fitted effect of over 30% in size; further: potency means the concentration at half of the fitted maximal effect)
Sequence of Acetylcholinesterase (Homo sapiens) (P22303 whole entry, looked up): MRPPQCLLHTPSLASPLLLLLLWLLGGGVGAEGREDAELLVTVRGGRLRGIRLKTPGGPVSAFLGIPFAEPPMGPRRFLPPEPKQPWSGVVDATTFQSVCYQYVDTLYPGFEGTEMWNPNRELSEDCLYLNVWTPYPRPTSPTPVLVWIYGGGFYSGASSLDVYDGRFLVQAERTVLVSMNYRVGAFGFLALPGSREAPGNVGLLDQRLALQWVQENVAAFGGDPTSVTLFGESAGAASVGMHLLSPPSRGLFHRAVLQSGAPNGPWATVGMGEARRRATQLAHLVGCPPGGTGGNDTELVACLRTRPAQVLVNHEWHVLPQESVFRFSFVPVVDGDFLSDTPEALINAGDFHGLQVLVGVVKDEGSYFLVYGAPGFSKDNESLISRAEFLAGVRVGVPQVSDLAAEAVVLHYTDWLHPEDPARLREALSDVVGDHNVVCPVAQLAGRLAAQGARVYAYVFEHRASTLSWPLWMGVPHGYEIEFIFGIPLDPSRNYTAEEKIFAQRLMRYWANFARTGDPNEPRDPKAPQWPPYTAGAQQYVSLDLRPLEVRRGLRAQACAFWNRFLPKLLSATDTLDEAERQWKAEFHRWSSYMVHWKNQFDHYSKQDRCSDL
Summary of the method: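 Endogenous AChE of human neuroblastoma SH-SY5Y cells was measured with an Ellman-type DTNB/acetylthiocholine mix. Compound pretreatment lasted 30 min at 37 C; substrate reaction ran 90 min at 37 C.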

[5] = molecular target: Acetylcholinesterase (Homo sapiens) (UniProt P22303); assay: Acetylcholinesterase (AChE) small molecule antagonists: enzyme-based qHTS assay (AID 1347397; calls by dose curve; further: nearly all actives have a fitted effect of over 55% in size; further: potency means the concentration at half of the fitted maximal effect); settings: Potency: AChE enzyme activity inhibition
Summary of the method: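 Recombinant human AChE, dispensed at 50 mU/mL, was preincubated with Tox21 10K compounds or DMSO vehicle for 30 min at room temperature. DTNB plus acetylthiocholine was then added, and thiocholine was measured colorimetrically after a further 10 min.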

[6] = molecular target: Acetylcholinesterase (Homo sapiens) (UniProt P22303); assay: Acetylcholinesterase (AChE) small molecule antagonists: fluorescence cell-based qHTS assay (AID 1347398; calls by dose curve; further: nearly all actives have a fitted effect of over 50% in size; further: potency means the concentration at half of the fitted maximal effect); settings: Potency: AChE activity
Summary of the method: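 Human SH-SY5Y cells were plated overnight at 37 C, exposed to compound for 30 min at 37 C, 5% CO2, then given acetylthiocholine plus Thiolite Green for 40 min at room temperature; thiocholine fluorescence (Ex/Em 490/520 nm) reports endogenous AChE activity.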

[7] = molecular target: Acetylcholinesterase (Homo sapiens) (UniProt P22303); assay: Acetylcholinesterase (AChE) small molecule antagonists: enzyme-based qHTS assay with human liver microsomes (AID 1347399; calls by dose curve; further: nearly all actives have a fitted effect of over 60% in size); settings: Potency: qHTS inhibition
Summary of the method: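 Recombinant human AChE (50 mU/mL in the enzyme mix) and human liver microsomes (0.25 mg/mL final) were preincubated with compound and NADPH (0.25 mg/mL final) for 30 min at 37 C. Acetylthiocholine/DTNB was then added; thiocholine was read colorimetrically after 10 min at room temperature.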

[8] = molecular target: Cytochrome P450 2C19 (Homo sapiens) (UniProt P33261); assay: Cytochrome P450 Family 2 Subfamily C Member 19 (CYP2C19) small molecule antagonists: luciferase reporter qHTS assay (AID 1671197); further: nearly all actives have a fitted effect of over 65% in size; further: potency means the concentration at half of the fitted maximal effect
Sequence of Cytochrome P450 2C19 (Homo sapiens) (P33261 whole entry, looked up): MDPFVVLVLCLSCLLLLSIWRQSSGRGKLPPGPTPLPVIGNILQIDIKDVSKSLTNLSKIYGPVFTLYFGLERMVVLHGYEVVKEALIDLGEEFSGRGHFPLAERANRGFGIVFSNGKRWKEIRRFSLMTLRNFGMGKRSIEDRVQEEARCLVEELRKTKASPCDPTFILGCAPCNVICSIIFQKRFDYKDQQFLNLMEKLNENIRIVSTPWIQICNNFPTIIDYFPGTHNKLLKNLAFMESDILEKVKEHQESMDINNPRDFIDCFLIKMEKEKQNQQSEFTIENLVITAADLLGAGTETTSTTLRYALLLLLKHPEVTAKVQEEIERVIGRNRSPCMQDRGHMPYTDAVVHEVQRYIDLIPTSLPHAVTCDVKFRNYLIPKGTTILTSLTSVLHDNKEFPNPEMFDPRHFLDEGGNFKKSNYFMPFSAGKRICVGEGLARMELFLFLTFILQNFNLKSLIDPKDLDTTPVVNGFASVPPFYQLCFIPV
Summary of the method: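 Light output is proportional to CYP2C19 activity: proluciferin substrate is converted to luciferin, then detected by a luciferin detection reagent that also stops the 1 h, 37C NADPH-driven reaction. Ketoconazole serves as positive control.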

[9] = molecular target: Cytochrome P450 2C9 (Homo sapiens) (UniProt P11712); assay: Cytochrome P450 Family 2 Subfamily C Member 9 (CYP2C9) small molecule antagonists: luciferase reporter qHTS assay (AID 1671198); further: nearly all actives have a fitted effect of over 50% in size; further: potency means the concentration at half of the fitted maximal effect
Sequence of Cytochrome P450 2C9 (Homo sapiens) (P11712 whole entry, looked up): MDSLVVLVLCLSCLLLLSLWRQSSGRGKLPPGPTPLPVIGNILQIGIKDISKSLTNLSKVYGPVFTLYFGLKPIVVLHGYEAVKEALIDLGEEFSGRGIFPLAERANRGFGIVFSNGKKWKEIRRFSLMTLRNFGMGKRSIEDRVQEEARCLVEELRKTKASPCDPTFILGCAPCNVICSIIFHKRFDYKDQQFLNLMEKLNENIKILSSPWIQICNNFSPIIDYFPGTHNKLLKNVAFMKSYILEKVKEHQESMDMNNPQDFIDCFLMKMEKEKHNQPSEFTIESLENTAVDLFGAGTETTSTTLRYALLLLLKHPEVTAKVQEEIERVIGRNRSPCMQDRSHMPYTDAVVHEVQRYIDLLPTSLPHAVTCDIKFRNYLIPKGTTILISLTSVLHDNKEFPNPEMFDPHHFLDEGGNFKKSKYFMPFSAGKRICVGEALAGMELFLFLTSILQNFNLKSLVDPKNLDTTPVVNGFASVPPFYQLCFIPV
Summary of the method: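 CYP2C9 activity was measured with a P450-Glo proluciferin substrate. Enzyme–substrate mix was held with compound for 10 min at room temperature, then NADPH regeneration solution was added for 1 h at 37C. Luciferin product was read as luminescence.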

[10] = molecular target: Cytochrome P450 1A2 (Homo sapiens) (UniProt P05177); assay: Cytochrome P450 Family 1 Subfamily A Member 2 (CYP1A2) small molecule antagonists: luciferase reporter qHTS assay (AID 1671199); further: nearly all actives have a fitted effect of over 50% in size; further: potency means the concentration at half of the fitted maximal effect
Sequence of Cytochrome P450 1A2 (Homo sapiens) (P05177 whole entry, looked up): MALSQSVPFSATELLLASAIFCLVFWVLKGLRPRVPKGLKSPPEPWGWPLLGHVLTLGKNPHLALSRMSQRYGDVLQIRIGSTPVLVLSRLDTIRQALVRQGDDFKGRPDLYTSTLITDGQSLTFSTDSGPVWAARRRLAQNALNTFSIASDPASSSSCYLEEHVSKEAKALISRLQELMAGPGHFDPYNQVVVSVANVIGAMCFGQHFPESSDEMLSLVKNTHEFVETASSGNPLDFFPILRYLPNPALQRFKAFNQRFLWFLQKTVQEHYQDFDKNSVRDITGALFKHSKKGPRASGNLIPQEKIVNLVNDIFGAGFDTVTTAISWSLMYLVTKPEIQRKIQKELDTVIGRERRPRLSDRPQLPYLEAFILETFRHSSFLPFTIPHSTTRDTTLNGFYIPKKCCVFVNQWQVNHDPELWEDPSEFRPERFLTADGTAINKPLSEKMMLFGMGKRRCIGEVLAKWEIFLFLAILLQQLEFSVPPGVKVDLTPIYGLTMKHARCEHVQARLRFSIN
Summary of the method: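 CYP1A2 turnover of a luminogenic substrate was quantified after 1 h with NADPH regeneration at room temperature. Furafylline served as positive control.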

[11] = Caspase-3/7 induction in HepG2 cells by small molecules, qHTS cell viability counter screen (AID 1346981); further: nearly all actives have a fitted effect of over 30% in size; further: potency means the concentration at half of the fitted maximal effect
Summary of the method: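 Multiplexed with the caspase-3/7 assay: HepG2 cells, 16 hr compound treatment, CellTiter-Fluor viability detection by fluorescence.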

[12] = molecular target: Cytochrome P450 2D6 (Homo sapiens) (UniProt P10635); assay: Cytochrome P450 Family 2 Subfamily D Member 6 (CYP2D6) small molecule antagonists: luciferase reporter qHTS assay (AID 1671196); further: nearly all actives have a fitted effect of over 50% in size; further: potency means the concentration at half of the fitted maximal effect
Sequence of Cytochrome P450 2D6 (Homo sapiens) (P10635 whole entry, looked up): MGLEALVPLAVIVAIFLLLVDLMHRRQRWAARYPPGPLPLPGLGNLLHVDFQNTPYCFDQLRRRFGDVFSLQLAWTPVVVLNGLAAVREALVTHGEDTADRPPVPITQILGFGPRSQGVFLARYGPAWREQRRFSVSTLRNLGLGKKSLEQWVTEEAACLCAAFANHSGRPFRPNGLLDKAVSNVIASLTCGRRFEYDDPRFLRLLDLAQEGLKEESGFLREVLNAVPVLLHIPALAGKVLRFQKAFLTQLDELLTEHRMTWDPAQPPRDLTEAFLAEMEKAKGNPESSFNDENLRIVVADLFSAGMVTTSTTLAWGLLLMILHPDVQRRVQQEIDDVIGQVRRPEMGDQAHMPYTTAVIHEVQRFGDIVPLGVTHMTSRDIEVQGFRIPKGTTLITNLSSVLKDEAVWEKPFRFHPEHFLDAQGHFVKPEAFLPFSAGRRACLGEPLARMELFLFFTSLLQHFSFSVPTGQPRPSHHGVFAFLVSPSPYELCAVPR
Summary of the method: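 Luminescence (RLU), read 20 min after detection reagent, indicated CYP2D6 conversion of proluciferin to luciferin during a 1 h NADPH-dependent reaction at room temperature.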

[13] = molecular target: Voltage-gated inwardly rectifying potassium channel KCNH2 (Homo sapiens) (UniProt Q12809); assay: Human Ether-a-go-go-Related Gene (hERG) channel small molecule antagonists: fluorescence cell-based qHTS assay (AID 1671200); further: nearly all actives have a fitted effect of over 50% in size; further: potency means the concentration at half of the fitted maximal effect
Sequence of Voltage-gated inwardly rectifying potassium channel KCNH2 (Homo sapiens) (Q12809 whole entry, looked up): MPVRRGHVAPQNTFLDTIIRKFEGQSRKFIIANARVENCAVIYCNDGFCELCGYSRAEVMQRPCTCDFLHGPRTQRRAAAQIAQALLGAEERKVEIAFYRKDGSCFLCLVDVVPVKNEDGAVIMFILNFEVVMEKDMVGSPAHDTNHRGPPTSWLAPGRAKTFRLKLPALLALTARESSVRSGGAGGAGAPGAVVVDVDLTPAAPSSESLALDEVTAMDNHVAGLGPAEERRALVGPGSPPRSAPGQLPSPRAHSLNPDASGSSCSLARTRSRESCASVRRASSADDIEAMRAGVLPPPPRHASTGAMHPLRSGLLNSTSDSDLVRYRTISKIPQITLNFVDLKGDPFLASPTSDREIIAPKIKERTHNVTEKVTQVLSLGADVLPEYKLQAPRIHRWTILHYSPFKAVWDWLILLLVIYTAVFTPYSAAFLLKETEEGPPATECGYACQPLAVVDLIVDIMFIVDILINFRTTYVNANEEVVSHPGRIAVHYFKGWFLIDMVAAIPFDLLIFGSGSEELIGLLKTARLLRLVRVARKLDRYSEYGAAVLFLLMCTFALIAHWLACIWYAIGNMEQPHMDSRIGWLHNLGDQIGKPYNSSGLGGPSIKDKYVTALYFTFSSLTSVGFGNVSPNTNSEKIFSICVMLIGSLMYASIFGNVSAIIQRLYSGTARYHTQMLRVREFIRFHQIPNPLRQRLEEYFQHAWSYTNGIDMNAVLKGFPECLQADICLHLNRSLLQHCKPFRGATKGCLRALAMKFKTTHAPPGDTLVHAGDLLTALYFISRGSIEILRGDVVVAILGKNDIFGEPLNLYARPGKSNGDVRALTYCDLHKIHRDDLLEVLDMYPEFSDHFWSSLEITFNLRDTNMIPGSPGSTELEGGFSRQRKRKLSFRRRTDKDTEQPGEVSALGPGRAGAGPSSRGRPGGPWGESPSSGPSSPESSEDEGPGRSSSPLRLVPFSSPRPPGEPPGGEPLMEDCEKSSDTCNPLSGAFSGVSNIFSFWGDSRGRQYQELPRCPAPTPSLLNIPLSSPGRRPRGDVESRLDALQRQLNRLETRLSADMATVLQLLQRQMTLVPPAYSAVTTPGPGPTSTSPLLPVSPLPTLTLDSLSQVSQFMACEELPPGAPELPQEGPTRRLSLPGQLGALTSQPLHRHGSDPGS
Summary of the method: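 Quantitative HTS in hERG-U2OS cells: thallium entry through the channel reports activity, read as continuous 480/540 nm fluorescence over 2 min after stimulus addition.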

[14] = molecular target: Cytochrome P450 3A4 (Homo sapiens) (UniProt P08684); assay: Cytochrome P450 Family 3 Subfamily A Member 4 (CYP3A4) small molecule antagonists: luciferase reporter qHTS assay (AID 1671201); further: nearly all actives have a fitted effect of over 50% in size; further: potency means the concentration at half of the fitted maximal effect
Sequence of Cytochrome P450 3A4 (Homo sapiens) (P08684 whole entry, looked up): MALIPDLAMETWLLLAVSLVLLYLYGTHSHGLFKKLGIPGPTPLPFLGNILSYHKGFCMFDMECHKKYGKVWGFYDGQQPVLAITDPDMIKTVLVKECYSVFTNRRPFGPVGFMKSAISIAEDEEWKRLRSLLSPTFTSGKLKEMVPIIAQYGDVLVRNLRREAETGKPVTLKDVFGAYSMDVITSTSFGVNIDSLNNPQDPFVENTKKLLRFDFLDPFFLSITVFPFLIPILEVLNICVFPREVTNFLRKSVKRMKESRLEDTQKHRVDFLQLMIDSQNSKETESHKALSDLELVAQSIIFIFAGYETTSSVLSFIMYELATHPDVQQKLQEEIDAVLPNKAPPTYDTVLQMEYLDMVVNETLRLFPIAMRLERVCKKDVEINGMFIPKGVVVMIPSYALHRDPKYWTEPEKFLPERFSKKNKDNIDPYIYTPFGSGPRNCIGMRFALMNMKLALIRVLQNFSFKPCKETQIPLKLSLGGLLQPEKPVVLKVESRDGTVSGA
Summary of the method: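 Inhibition of CYP3A4 is measured as loss of light: the enzyme converts a proluciferin substrate to luciferin, detected luminescently. Reaction ran 1 h at room temperature with NADPH regeneration after a 10 min compound preincubation.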

[15] = molecular target: Nuclear receptor subfamily 1 group I member 2 (Rattus norvegicus) (UniProt Q9R1A7); assay: Rat pregnane X receptor (rPXR) activation by small molecules, qHTS assay (AID 1346983); settings: rPXR luciferase reporter cells, One-Glo luminescence, 24 h; stronger effect = higher value; further: nearly all actives have a fitted effect of over 20% in size
Summary of the method: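 Cell-based rPXR luciferase reporter assay, 2,000 cells per well, rested 5hr at 37 C before compound addition in DMSO, then 24 hr at 37 C. One-Glo reagent was added and luminescence read after 30 min at room temperature.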

[16] = molecular target: Nuclear receptor subfamily 1 group I member 2 (Homo sapiens) (UniProt O75469); assay: Human pregnane X receptor (PXR) activation by small molecules, qHTS assay (AID 1346985); further: nearly all actives have a fitted effect of over 40% in size
Summary of the method: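 DPX-2 cells (HepG2 co-transfected with a PXR response element and a CYP3A4-promoter luciferase construct) were seeded at 2,000 per well, rested 5 hr at 37C, then exposed to DMSO-dissolved compounds for 24 hr. Activation was read as luciferase luminescence.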

[17] = molecular target: Nuclear receptor subfamily 1 group I member 2 (Homo sapiens) (UniProt O75469); assay: CYP3A4 induction through human pregnane X receptor (PXR) by small molecules, qHTS assay (AID 1346984); further: nearly all actives have a fitted effect of over 40% in size
Summary of the method: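 qHTS, concentration-response format: HepG2 DPX-2 line, PXR/CYP3A4-luc. Exposure 24 h, 37C. Substrate Luciferin-IPA 3uM final, 3 h. Detection One-Glo, 30 min RT.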
On the % scale 0 is the no-effect control and ±100 the full control effect.

CCCCOC(=O)COC(=O)c1ccccc1C(=O)OCCCC
active: Potency [8] 7.93 µM and 11.2 µM | Potency [9] 6.3 µM and 7.1 µM | Potency [10] 11.2 µM and 20 µM
inactive: Potency [1] | Potency [2] | Potency [3] | Potency [4] | Potency [5] | Potency [6] | Potency [7]

CCC/C=N/O
34.2 µM (active) and inactive: Potency [5]
inactive: Potency [1] | Potency [2] | Potency [11] | Potency [3] | Potency [4] | Potency [7] | Potency [12] | Potency [8] | Potency [9] | Potency [10] | Potency [13] | Potency [14]
8.6 µM (active) and inactive: Potency [6]

OC(c1ccc(Cl)cc1)(c1cncnc1)c1ccccc1Cl (centres undefined)
active: Potency [2] 62.2 µM | Potency [3] 31.2 µM and 30.6 µM | Potency [12] 36.2 µM and 35.6 µM | Potency [8] 229 nM and 283 nM | Potency [9] 7.23 µM and 6.33 µM | Potency [13] 49.8 µM and 54.9 µM | Potency [14] 182 nM and 224 nM
inactive: Potency [1] | Potency [4] | Potency [5] | Potency [6] | Potency [7]

Cn1c(-c2ccccc2)cc(-c2ccccc2)[n+]1C
inactive: Potency [1] | Potency [2] | Potency [3] | Potency [5] | Potency [7] | Potency [8] | Potency [10] | Potency [14]
active: Potency [12] 502 nM and 1 µM | Potency [13] 43.6 µM
inactive and 35.6 µM (active): Potency [9]

CCCCCCCCCc1ccc(O)cc1
active: Potency [1] 61.8 µM and 27.3 µM | Potency [2] 61.8 µM and 54.5 µM | Potency [11] 43.3 µM | Potency [3] 61.8 µM and 61.1 µM | Potency [8] 6.39 µM and 10 µM | Potency [9] 20.2 µM and 31.7 µM
inactive: Potency [4] | Potency [6] | Potency [7] | Potency [12] | Potency [13]
inactive and 39.9 µM (active): Potency [10]

CC(C)(O)C#N
inactive and 39.9 µM (active): Potency [10]
inactive: Potency [1] | Potency [2] | Potency [3] | Potency [4] | Potency [5] | Potency [6] | Potency [7] | Potency [12] | Potency [13] | Potency [14]
active: Potency [8] 75.3 µM and 39.9 µM | Potency [9] 42.4 µM

N#CCCCCC#N
inactive: Potency [1] | Potency [2] | Potency [11] | Potency [3] | Potency [4] | Potency [5] | Potency [6] | Potency [7] | Potency [12] | Potency [9] | Potency [13] | Potency [14]
72.5 µM (active) and inactive: Potency [8]

ClCc1ccccn1
inactive: Potency [1] | Potency [2] | Potency [3] | Potency [4] | Potency [5] | Potency [6] | Potency [7] | Potency [9] | Potency [10] | Potency [13]
active: Potency [12] 39.2 µM
78.1 µM (active) and inactive: Potency [8]

O=C1Nc2ccc(Cl)cc2C(c2ccccc2)=NC1O (centres undefined)
inactive: Potency [1] | Potency [2] | max activation [15] 0.163% | outcome [16] | Potency [4] | Potency [5] | Potency [6]
active: Potency [3] 38.9 µM and 46.1 µM

Nc1ncn[nH]1
inactive: Potency [1] | Potency [2] | Potency [3] | Potency [4] | Potency [5] | Potency [6] | Potency [7] | Potency [12] | Potency [8] | Potency [9] | Potency [10] | Potency [13] | Potency [14]

CCCCCCCCCCCCCl
31.3 µM (active) and inactive: Potency [14]
inactive: Potency [1] | Potency [2] | Potency [11] | Potency [3] | Potency [4] | Potency [5] | Potency [6] | Potency [7] | Potency [12] | Potency [8] | Potency [9] | Potency [10] | Potency [13]

O=[N+]([O-])c1ccc(Nc2ccccc2)cc1
active: Potency [2] 48.9 µM and 48.6 µM | Potency [3] 30.9 µM and 48.6 µM | Potency [12] 32 µM and 35.6 µM | Potency [8] 8.03 µM and 20 µM | Potency [9] 32 µM and 35.6 µM | Potency [10] 12.7 µM and 22.4 µM
inactive: Potency [1] | Potency [4] | Potency [5] | Potency [6] | Potency [7] | Potency [13]

CCC(=O)Nc1ccc(Cl)c(Cl)c1
active: Potency [12] 36.3 µM | Potency [8] 22.9 µM and 35.6 µM | Potency [9] 64.6 µM and 63.3 µM | Potency [10] 5.13 µM and 7.1 µM
inactive: Potency [1] | Potency [11] | Potency [4] | Potency [5] | Potency [6] | Potency [7] | Potency [13]

COP(=S)(OC)Oc1ccc(S(=O)(=O)N(C)C)cc1
inactive: Potency [1] | Potency [2] | max activation [15] -2.31% | Potency [17] | outcome [16] | Potency [5] | Potency [7] | Potency [13]
31.7 µM (active) and inactive: Potency [10]
active: Potency [4] 39.9 µM | Potency [12] 35.6 µM | Potency [8] 79.6 nM and 55 nM | Potency [9] 356 nM and 490 nM
34.4 µM (active) and inactive: Potency [3]
